# Results filed as inconclusive are left out. Values without a mark were called inactive. Activity calls are given as the source filed them. The call rests on the fitted dose curve; in most records, active means well fitted curve in the direction sought with a large enough effect; inconclusive means small, poorly fitted or top-dose-only effect, or effect the other way, or another doubt; inactive means no such curve, though single readings can be large or run the other way.
# Biological target: Transient receptor potential cation channel subfamily V member 1 (Homo sapiens) (UniProt Q8NER1)
# Sequence (Q8NER1 whole entry, looked up): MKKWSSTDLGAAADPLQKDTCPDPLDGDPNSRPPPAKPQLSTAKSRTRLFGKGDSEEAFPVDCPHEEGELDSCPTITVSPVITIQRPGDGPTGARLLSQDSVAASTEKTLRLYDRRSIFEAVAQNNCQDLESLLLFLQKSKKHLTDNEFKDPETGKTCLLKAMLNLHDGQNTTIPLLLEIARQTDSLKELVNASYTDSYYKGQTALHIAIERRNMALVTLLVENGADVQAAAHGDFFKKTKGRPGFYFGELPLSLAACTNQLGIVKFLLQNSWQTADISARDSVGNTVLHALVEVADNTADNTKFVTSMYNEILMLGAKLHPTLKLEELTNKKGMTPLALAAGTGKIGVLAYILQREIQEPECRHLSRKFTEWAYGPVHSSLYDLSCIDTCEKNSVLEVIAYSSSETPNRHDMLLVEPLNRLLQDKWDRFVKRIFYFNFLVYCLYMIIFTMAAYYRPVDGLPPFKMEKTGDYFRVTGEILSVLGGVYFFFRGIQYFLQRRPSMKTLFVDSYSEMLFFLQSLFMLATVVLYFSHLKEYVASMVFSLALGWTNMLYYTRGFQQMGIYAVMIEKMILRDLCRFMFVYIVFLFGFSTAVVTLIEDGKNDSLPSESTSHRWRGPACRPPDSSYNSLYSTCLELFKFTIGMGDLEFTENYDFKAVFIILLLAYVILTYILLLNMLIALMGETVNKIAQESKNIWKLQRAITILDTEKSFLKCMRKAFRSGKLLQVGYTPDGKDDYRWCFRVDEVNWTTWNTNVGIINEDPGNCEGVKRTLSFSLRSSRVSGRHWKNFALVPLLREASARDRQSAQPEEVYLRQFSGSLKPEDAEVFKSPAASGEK
# Assay: HTS Assay for Compounds that Act as Enhancers of the Vanilloid Receptor 1 (AID 488979); further: 0% is about no effect
# Details: TRPV1-expressing cells, enhancer of channel activity, stimulated with capsaicin at EC20; series mostly up to 41.7 µM; activity change, positive = enhancement: at the top concentration
# Excerpt: The transient receptor potential ion channel, family V, number 1, (TRPV1) is one of the most important molecular transducers of painful stimuli and a potential target for analgesic drug development. Although recent clinical trials with orthosteric antagonists have not produced a successful drug because of a hyperthermia side effect and their tendency to block thermal noxious pain, this ion channel is undeniably well placed in the pain pathway, and the idea of blocking pain signals before they enter the CNS is an excellent concept and of proven efficacy when TRPV1 agonists are used. We propose a new approach involving allosteric modulation to impose an activity-dependent constraint within the context of inflammation and tissue damage that would alter the responsiveness of the channel in a way that an orthosteric vanilloid antagonist cannot achieve. We believe that the allosteric modulator approach has not been explored for this target.
# The main goal of this proposal is to identify additional, new, potent allosteric modulators of TRPV1 that can be used to investigate TRPV1 function. Our recent report provides evidence of proof of concept, but the compounds are just at the edge of utility in terms of potency. […] The question of whether they can be used as analgesic agents is complex, but if suitable compounds are identified then testing for analgesic properties will be conducted.
# Upon TRPV1 activation in TRPV1 cells, the channel opens and extracellular cations flow through the channel into the cytosol. A calcium binding dye (Fluo-8) becomes fluorescent when bound to calcium. This dye is pre-loaded into cells and is used as a marker for calcium influx.
# The amount of accumulated calcium is precisely quantified using the FDSS kinetic reader and the calcium dye.
# For the HTS assay, freshly prepared cells are plated at a density of 2000/well in 3 ul medium in 1536-well plates and cultured overnight at 35.5C. Cells will be loaded with 1 ul of the homogeneous calcium dye (ABD Bioquest) at room temperature for 40 to 90 minutes. Plates will be loaded into the FDSS kinetic reader and a 1 sec / cycle for 10 second baseline signal will be measured. Compound library will then be added with a pintool at 23 nl and measured kinetically for 3 minutes. This portion of the read is considered the agonist portion of the screen. Following the 3 minutes of incubation, an on board pipettor will deliver 1 ul of capsaicin for a final concentration equal to the EC20. Signal will be measured kinetically for an additional 2 minutes. This portion of the read is considered the allosteric enhancer portion of the screen.
# The FDSS reader has a standard filter set capable of measuring calcium bound Fluo-8 (ex=480 and em=520 nm).
SMILES,"activity change, positive = enhancement",outcome
Cn1cnc2c1c(=O)[nH]c(=O)n2C,6.2%,–
NC12CC3CC(CC(C3)C1)C2,13.1%,–
O=c1c(-c2ccc(O)cc2)coc2cc(O)cc(O)c12,-8.12%,–
CN(Cc1cnc2nc(N)nc(N)c2n1)c1ccc(C(=O)N[C@@H](CCC(=O)O)C(=O)O)cc1,-10.3%,–
COc1ccc2c(c1)c(CC(=O)O)c(C)n2C(=O)c1ccc(Cl)cc1,-3.32%,–
NCCCCCC(=O)O,-8.84%,–
COc1nc(C)nc(Cl)c1NC1=NCCN1,6.6%,–
Cn1c(=O)c2[nH]cnc2n(C)c1=O,4.42%,–
Cc1ccc(C(=O)Nc2ccc(S(=O)(=O)O)c3cc(S(=O)(=O)O)cc(S(=O)(=O)O)c23)cc1NC(=O)c1cccc(NC(=O)Nc2cccc(C(=O)Nc3cc(C(=O)Nc4ccc(S(=O)(=O)O)c5cc(S(=O)(=O)O)cc(S(=O)(=O)O)c45)ccc3C)c2)c1,-4.32%,–
O=c1c(O)c(-c2ccc(O)c(O)c2)oc2cc(O)cc(O)c12,10.9%,–
CS(=O)(=O)Nc1ccc([N+](=O)[O-])cc1Oc1ccccc1,-4.56%,–
CN1CCC(=C2c3ccccc3CC(=O)c3sccc32)CC1,24%,–
CN(C)CCOC(c1ccccc1)c1ccccc1,13%,–
CC1COc2c(N3CCN(C)CC3)c(F)cc3c(=O)c(C(=O)O)cn1c23 (stereo not given),6.72%,–
Nc1nc2c(ncn2COC(CO)CO)c(=O)[nH]1,3.58%,–
COc1ccccc1OCC(O)CN1CCN(CC(=O)Nc2c(C)cccc2C)CC1 (stereo not given),-18.6%,–
COc1cc2c(c(OC)c1OC)-c1ccc(OC)c(=O)cc1[C@@H](NC(C)=O)CC2,2.4%,–
O=C(Nc1ccc([N+](=O)[O-])cc1Cl)c1cc(Cl)ccc1O,-22.4%,–
CC(C(=O)O)c1cccc(C(=O)c2ccccc2)c1 (stereo not given),-3.01%,–
CC(C)(Oc1ccc(C2CC2(Cl)Cl)cc1)C(=O)O (stereo not given),0.608%,–

SMILES,"activity change, positive = enhancement",outcome
CN1C2CCC1CC(OC(=O)C(CO)c1ccccc1)C2 (stereo not given),–,inactive
NS(=O)(=O)c1cc2c(cc1Cl)NCNS2(=O)=O,4.56%,–
Cc1cn([C@H]2C=C[C@@H](CO)O2)c(=O)[nH]c1=O,4.96%,–
CN1CCN2c3ccccc3Cc3ccccc3C2C1 (stereo not given),17%,–
COc1ccc(C2CNC(=O)C2)cc1OC1CCCC1 (stereo not given),1.34%,–
CN1C(C(=O)Nc2ccccn2)=C(O)c2ccccc2S1(=O)=O,-8.54%,–
CCC1(c2ccccc2)C(=O)NCNC1=O,-5.55%,–
NC(=O)NO,3.93%,–
CC(C)C(=O)Nc1ccc([N+](=O)[O-])c(C(F)(F)F)c1,-8.42%,–
Cc1ccccc1N1C(=O)c2cc(S(N)(=O)=O)c(Cl)cc2NC1C (stereo not given),-0.462%,–
NCCS(=O)(=O)O,6.72%,–
CC(CCc1ccc(O)cc1)NCCc1ccc(O)c(O)c1 (stereo not given),7.9%,–
O=C(C1CCCCC1)N1CC(=O)N2CCc3ccccc3C2C1 (stereo not given),7.88%,–
Cc1cc(C(C)(C)C)cc(C)c1CC1=NCCN1,19.7%,–
Cn1c(=O)c2c(ncn2C)n(C)c1=O,4.45%,–
COc1ccc2[nH]cc(CCNC(C)=O)c2c1,3.63%,–
O=C(c1ccc(F)cc1)C1CCN(CCn2c(=O)[nH]c3ccccc3c2=O)CC1,0.558%,–
CC(COc1ccccc1)N(CCCl)Cc1ccccc1 (stereo not given),-19.9%,–
CC(C)NCC(O)COc1ccc(CCOCC2CC2)cc1 (stereo not given),13.9%,–
CC(C)NCC(O)c1ccc(O)c(O)c1 (stereo not given),–,inactive
